In PubChem BioAssay (Tox21) one finds Potency and outcome data, which are given here for 31 compounds.

A short description of experiment [1]: qHTS assay to identify small molecule antagonists of the sonic hedgehog signaling (Shh) pathway (AID 1259369). Also: nearly all actives have a fitted effect of over 45% in size. Also: potency is read from the fitted curve at half-maximal effect. Put shortly: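 Stable Gli1-Luc reporter NIH/3T3 clone; quantitative HTS in stimulated mode with conditioned medium. Luminescence measured after 24hr compound treatment at 37 C.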
Experiment [2] can be described thus: qHTS assay to identify small molecule agonists of the androgen receptor (AR) signaling pathway in the presence of an antagonist - cell viability counter screen (AID 1259379; active = well fitted curve in the direction sought with a large enough effect in the repeat runs; an effect the other way counts as inactive or inconclusive; also: nearly all actives have a fitted effect of over 25% in size; also: potency is read from the fitted curve at half-maximal effect). Put shortly: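 Nilutamide-containing (3.0uM final) MDA-kb2 cultures, 3,000 cells/well, were treated with compounds across 15 concentrations. After 16 hr at 37C with no CO2, cell viability was determined by CellTiter-Fluor fluorescence in the luciferase assay wells.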

Experiment [3] is described as follows: qHTS assay to identify small molecule agonists of the estrogen receptor beta (ER-beta) signaling pathway - cell viability counter screen (AID 1259380; active = well fitted curve in the direction sought with a large enough effect in the repeat runs; an effect the other way counts as inactive or inconclusive; also: nearly all actives have a fitted effect of over 30% in size; also: potency is read from the fitted curve at half-maximal effect). Put shortly:
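Steps: plate ER-beta-UAS-bla HEK293T cells, rest 6 hr; add compounds in DMSO; incubate 16 hr at 37C, 5% CO2; add FRET substrate 2 hr; add CellTiter-Glo, wait 30 min at room temperature; read luminescence.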
In general terms: qHTS replaces the single test concentration by a dilution series.

Experiment [4] has as its target Androgen receptor (Homo sapiens) (UniProt P10275). Put plainly: qHTS assay to identify small molecule agonists of the androgen receptor (AR) signaling pathway in the presence of an antagonist (AID 1259381). Also: nearly all actives have a fitted effect of over 15% in size. In outline:
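Reporter-gene luminescence from MDA-kb2 cells exposed 16hr at 37C (0% CO2) to 15-point compound titrations with 3.0uM final nilutamide as AR antagonist.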

The nature of experiment [5]: qHTS assay to identify small molecule antagonists of the estrogen receptor beta (ER-beta) signaling pathway - cell viability counter screen (AID 1259382; active = well fitted curve in the direction sought with a large enough effect in the repeat runs; an effect the other way counts as inactive or inconclusive; also: nearly all actives have a fitted effect of over 55% in size; also: potency is read from the fitted curve at half-maximal effect). Put shortly: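 Viability is scored by CellTiter-Glo luminescence (30 min, room temperature) in ER-beta-UAS-bla HEK293T wells already read for reporter fluorescence. Compound exposure lasts 16 hr at 37C alongside 1nM 17-beta-estradiol in charcoal-stripped serum medium.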

In experiment [6] the target is Estrogen receptor (Homo sapiens) (UniProt P03372). Kind of experiment: qHTS assay to identify small molecule agonists of the estrogen receptor alpha (ER-alpha) signaling pathway in the presence of an antagonist (AID 1259383). Also: top concentration of the series differs between compounds; nearly all actives have a fitted effect of over 15% in size. In outline:
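Readout was ERE-driven luciferase luminescence in VM7Luc4E2 cells, which express full-length ER-alpha endogenously. Compounds were tested at 15 concentrations for 22hr alongside 10.0nM ICI-182,780 (final concentration).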

Experiment [7] is described as follows: qHTS assay to identify small molecule agonists or antagonists of the thyroid stimulating hormone receptor (TSHR) signaling pathway - wild type cell line counter screen (AID 1259384). In outline: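 Counter screen in untransfected Hek293: compounds (15-point titration, triplicate) plus phosphodiesterase inhibitor Ro20-1724 added after 18 h plating; 30 min RT. Intracellular cAMP via competitive d2/cryptate immunoassay, 1 h incubation.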

Experiment [8] deals with Thyrotropin receptor (Homo sapiens) (UniProt P16473). Kind of experiment: qHTS assay to identify small molecule antagonists of the thyroid stimulating hormone receptor (TSHR) signaling pathway (AID 1259385). Also: nearly all actives have a fitted effect of over 20% in size. Also: potency is read from the fitted curve at half-maximal effect. In outline: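 Antagonist mode: compound-treated TSHR-expressing HEK293 cells were stimulated with 1.5 ng/mL TSH (final) in presence of Ro20-1724 for 30 min at RT. HTRF cAMP detection after 1 h; each compound tested at 15 concentrations, triplicate.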
Thyrotropin receptor (Homo sapiens), sequence (P16473 whole entry, looked up): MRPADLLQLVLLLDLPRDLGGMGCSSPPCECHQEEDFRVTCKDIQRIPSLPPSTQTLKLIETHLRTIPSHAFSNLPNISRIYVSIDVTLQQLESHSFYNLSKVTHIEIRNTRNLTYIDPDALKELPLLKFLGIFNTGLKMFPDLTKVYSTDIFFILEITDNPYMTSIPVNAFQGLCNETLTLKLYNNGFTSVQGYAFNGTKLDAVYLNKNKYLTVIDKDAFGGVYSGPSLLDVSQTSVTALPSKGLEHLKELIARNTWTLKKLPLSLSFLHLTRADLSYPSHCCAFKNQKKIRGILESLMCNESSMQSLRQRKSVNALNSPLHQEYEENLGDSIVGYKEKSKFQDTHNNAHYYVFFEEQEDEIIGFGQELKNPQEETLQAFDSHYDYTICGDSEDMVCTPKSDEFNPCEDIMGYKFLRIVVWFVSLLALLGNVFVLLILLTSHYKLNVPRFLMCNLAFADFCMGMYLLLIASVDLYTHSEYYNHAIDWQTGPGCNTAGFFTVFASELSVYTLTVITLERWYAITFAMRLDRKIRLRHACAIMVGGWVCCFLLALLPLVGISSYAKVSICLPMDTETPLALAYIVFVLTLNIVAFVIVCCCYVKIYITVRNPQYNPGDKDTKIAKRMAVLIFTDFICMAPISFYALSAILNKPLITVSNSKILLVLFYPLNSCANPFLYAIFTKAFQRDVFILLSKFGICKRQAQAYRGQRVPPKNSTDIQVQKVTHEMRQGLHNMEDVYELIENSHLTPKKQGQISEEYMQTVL

The target of experiment [9] is Estrogen receptor beta (Homo sapiens) (UniProt Q92731). Kind of experiment: qHTS assay to identify small molecule antagonists of the estrogen receptor beta (ER-beta) signaling pathway (AID 1259378; active = well fitted inhibition curve with a large enough effect in the signal ratio in the repeat runs, not every such curve was filed as active; the % refers to the signal ratio; also: potency is read from the fitted curve at half-maximal effect). Put shortly:
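Antagonist mode: compounds added to beta-lactamase reporter HEK293T ER-beta-UAS cells stimulated with E2 (1nM final), 16 hr at 37C. LiveBLAzer B/G FRET substrate, 2 hours room temperature, fluorescence read-out.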

For experiment [10] the target is unchanged. Put plainly: qHTS assay to identify small molecule agonists of the estrogen receptor beta (ER-beta) signaling pathway (AID 1259377; active = well fitted activation curve with a large enough effect in the signal ratio in the repeat runs, not every such curve was filed as active; the % refers to the signal ratio). In outline:
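In HEK293T cells bearing a UAS-beta-lactamase reporter under ER-beta control, DMSO-delivered compounds were incubated for 16 hr at 37C. Activity was detected as fluorescence 2 hours after LiveBLAzer B/G FRET substrate addition.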

Each structure is given as a SMILES string. Where “and” joins values, the source holds several entries; their conditions need not be identical. Identical values can stand only once. A number with no mark means an inactive call. Results filed as inconclusive are left out. Calls of active or inactive are those of the source. Unless noted, calls follow the shape of the full dose curve.

Estrogen receptor beta (Homo sapiens), sequence (Q92731 whole entry, looked up): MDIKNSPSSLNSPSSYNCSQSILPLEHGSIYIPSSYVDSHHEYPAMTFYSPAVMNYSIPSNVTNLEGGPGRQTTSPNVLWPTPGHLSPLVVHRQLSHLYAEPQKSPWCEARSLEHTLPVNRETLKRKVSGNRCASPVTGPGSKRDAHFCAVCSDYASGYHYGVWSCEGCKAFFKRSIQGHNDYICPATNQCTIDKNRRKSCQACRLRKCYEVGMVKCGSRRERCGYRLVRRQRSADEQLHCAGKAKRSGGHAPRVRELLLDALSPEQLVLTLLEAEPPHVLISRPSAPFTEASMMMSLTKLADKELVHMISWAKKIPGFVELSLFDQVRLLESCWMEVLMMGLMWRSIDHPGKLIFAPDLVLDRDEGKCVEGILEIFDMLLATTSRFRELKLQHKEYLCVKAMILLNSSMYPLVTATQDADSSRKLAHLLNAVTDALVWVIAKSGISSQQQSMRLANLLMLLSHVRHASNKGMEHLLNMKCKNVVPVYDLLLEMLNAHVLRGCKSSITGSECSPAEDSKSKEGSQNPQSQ
Estrogen receptor (Homo sapiens), sequence (P03372 whole entry, looked up): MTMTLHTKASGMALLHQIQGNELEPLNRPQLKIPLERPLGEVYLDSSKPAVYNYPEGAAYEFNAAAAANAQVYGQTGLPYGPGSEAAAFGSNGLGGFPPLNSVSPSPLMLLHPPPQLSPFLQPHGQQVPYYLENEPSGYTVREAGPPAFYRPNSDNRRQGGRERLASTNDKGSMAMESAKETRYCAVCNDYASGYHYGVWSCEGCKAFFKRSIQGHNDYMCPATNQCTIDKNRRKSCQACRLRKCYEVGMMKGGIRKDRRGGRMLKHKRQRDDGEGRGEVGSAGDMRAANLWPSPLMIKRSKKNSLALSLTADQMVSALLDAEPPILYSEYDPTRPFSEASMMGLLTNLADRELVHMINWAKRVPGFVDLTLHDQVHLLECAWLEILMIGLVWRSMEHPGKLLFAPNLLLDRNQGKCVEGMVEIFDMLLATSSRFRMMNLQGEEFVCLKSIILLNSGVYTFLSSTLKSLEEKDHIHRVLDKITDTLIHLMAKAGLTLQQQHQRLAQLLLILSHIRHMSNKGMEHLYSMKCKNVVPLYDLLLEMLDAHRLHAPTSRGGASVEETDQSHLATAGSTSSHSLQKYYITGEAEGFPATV
Androgen receptor (Homo sapiens), sequence (P10275 whole entry, looked up): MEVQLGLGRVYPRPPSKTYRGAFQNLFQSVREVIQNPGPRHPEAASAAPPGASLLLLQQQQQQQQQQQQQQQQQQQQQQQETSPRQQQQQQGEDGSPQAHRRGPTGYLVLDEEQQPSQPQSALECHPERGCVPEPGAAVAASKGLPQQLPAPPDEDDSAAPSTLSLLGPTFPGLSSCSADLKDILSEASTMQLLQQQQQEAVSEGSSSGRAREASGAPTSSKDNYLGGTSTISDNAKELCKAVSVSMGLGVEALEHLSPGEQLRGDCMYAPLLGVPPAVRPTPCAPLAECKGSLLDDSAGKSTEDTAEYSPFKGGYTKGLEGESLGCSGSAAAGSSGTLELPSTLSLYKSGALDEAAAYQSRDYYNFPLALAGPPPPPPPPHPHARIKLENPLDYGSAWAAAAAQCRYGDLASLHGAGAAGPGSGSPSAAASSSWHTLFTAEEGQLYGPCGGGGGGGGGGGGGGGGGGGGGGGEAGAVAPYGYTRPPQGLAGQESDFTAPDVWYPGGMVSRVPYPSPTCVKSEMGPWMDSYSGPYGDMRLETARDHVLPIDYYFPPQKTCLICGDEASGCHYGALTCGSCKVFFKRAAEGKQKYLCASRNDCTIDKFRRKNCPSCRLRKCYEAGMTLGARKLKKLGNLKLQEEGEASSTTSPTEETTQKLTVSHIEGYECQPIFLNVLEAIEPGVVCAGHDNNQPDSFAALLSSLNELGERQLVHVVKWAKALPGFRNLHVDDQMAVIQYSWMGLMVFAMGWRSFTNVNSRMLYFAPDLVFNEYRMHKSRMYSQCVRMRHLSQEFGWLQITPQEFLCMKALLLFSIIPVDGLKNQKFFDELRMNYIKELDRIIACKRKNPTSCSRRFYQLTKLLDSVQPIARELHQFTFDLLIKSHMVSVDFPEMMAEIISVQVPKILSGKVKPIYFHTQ

In the case of `O=[N+]([O-])c1cc(C2CCCCC2)c(O)c([N+](=O)[O-])c1`, the values for the Potency in experiment [1] and in experiment [2] were 1.08 µM (active) and 24.3 µM (active), respectively. Further, the Potency result in [3], in experiment [4], in [5] and in experiment [6] was “inactive” each time. Also, the compound was classed as inactive in experiment [7].
On to `Cc1ccc(OC(=O)c2ccccc2O)cc1`, for which the Potency entry in experiment [1], in experiment [2], in experiment [3] and in [5] was “inactive” each time.
In the case of `Cc1cc(O)c(C)c(C)c1O`, the Potency result in experiment [1], in [2], in experiment [3], in [4], in [5] and in [6] was “inactive” each time.
Turning to `CCOC(=O)c1ccc(I)cc1`, the Potency entry in [1], in [2], in experiment [3], in [5], in [6] and in experiment [8] was “inactive” throughout. Besides, in experiment [7], the compound was classed as inactive.
`Cc1ccco1`: the Potency entry in [1], in [2], in experiment [3], in experiment [5], in experiment [6] and in [8] was “inactive” in each case. Besides, the result in experiment [7] was inactive.
Take `CC(C)C[C@H](NC(=O)[C@H](CCc1ccccc1)NC(=O)CN1CCOCC1)C(=O)N[C@@H](Cc1ccccc1)C(=O)N[C@@H](CC(C)C)C(=O)[C@@]1(C)CO1`: the Potency was 0.0119 µM (active) in experiment [1], 1.19 µM (active) in experiment [2] and 0.266 µM (active) in experiment [3]. Besides, the Potency entry in [6] and in experiment [8] was “inactive” throughout. Besides, in experiment [7], the compound was called inactive.
Consider `CC(=O)Oc1ccc([N+](=O)[O-])cc1CCl`, for which the Potency result in [1], in experiment [3], in experiment [5], in experiment [6] and in [8] was “inactive” throughout. Further, in experiment [2], the Potency was 30.6 µM (active). In experiment [7], the compound was called inactive.
As to `CN1CC(=O)N2[C@H](c3ccc4c(c3)OCO4)c3[nH]c4ccccc4c3C[C@@H]2C1=O`, the Potency result in experiment [1], in [2], in [3], in experiment [5] and in experiment [6] was “inactive” throughout. The result in experiment [7] was inactive.
`O=C=Nc1ccc(Cl)c(Cl)c1`: the Potency entry in experiment [1], in experiment [2], in experiment [6] and in [8] was “inactive” each time. Moreover, the Potency in experiment [3] is 47.8 µM (active). Besides, the result in experiment [7] was inactive.
As for `CN1CCCC(CC2c3ccccc3Sc3ccccc32)C1` (centres undefined), the Potency in [1] was 6.68 µM (active); in [9] it was 13.3 µM (active); in experiment [3], 18.8 µM (active); in experiment [5], 11.9 µM (active); in experiment [8] it was 29.8 µM (active). Also, the Potency entry in experiment [6] was “inactive”. For the same compound, the compound was called inactive in experiment [7].
Consider `C[C@@H]1CC(=O)NN=C1c1ccc(NN=C(C#N)C#N)cc1`, for which the Potency is 13.3 µM (active) in experiment [1]; 23.7 µM (active) and 13.3 µM (active) in experiment [2]. Further, the Potency result in experiment [3], in experiment [4], in [5] and in experiment [6] was “inactive” in each case. In experiment [7], the result was inactive.
`COC(=O)c1nc(Cl)c(Cl)nc1N`: the Potency in experiment [1] was 0.75 µM (active); in experiment [2] it was 29.8 µM (active); in experiment [3], 29.8 µM (active). In addition, the Potency result in experiment [6] and in experiment [8] was “inactive” each time. For the same compound, the call in experiment [7] was inactive.
As for `C=COCC(C)C`, the Potency entry in [1], in [2], in [3], in experiment [5] and in [6] was “inactive” in each case. Besides, in experiment [7], the call was inactive.
Consider `CCC(=O)C1CC(C(C)C)CC=C1C` (centres undefined), for which the Potency entry in experiment [10], in experiment [9], in [2], in [3], in [4] and in experiment [5] was “inactive” throughout. Further, the Potency entry in [6] was “inactive”.
For the compound `N#[N+]c1ccc2c(S(=O)(=O)[O-])cccc2c1O`, the Potency result in experiment [1], in experiment [3], in experiment [5] and in [6] was “inactive” each time.
As for `Cc1cccc(O)c1N`, the Potency in experiment [1] was 15.5 µM (active). Besides, in experiment [2], the Potency entry is “inactive”. For the same compound, the call in experiment [7] was inactive.
Consider `COc1cc(N)c(Cl)cc1C(=O)NC1CCN(CCCOc2ccc(F)cc2)CC1OC` (centres undefined), for which the Potency in experiment [1] was 2.66 µM (active); in experiment [3], 5.96 µM (active). Moreover, the Potency result in [5] and in [6] was “inactive” in each case. For the same compound, in experiment [7], the result was inactive.
For the compound `C=CCc1ccccc1OCC(O)CNC(C)C` (centres undefined), the Potency entry in experiment [1], in [2], in [4], in experiment [5] and in experiment [8] was “inactive” in each case. Besides, in experiment [7], the call was inactive.
Consider `O=c1c(O)c(-c2ccc(O)cc2)oc2cc(O)cc(O)c12`, for which, in experiment [1], the Potency is 21.6 µM (active) and 26 µM (active). The Potency result in [2], in [5] and in [8] was “inactive” throughout. Moreover, the result in experiment [7] was inactive.
As for `C[C@]1(Cn2ccnn2)[C@H](C(=O)O)N2C(=O)C[C@H]2S1(=O)=O`, the Potency entry in [1], in [2], in experiment [5] and in [6] was “inactive” throughout. In [7], the compound was called inactive.
Turning to `CC1=C(Br)C(=O)C(Br)=C/C1=C(/c1ccccc1S(=O)(=O)O)c1cc(Br)c(O)c(Br)c1C`, the Potency entry in [10], in [9], in experiment [3] and in experiment [5] was “inactive” in each case. In addition, the Potency in experiment [2] is 18.6 µM (active).
For `COc1ccccc1Oc1c(NS(=O)(=O)c2ccc(C(C)(C)C)cc2)nc(-c2ncccn2)nc1OCCO`, in experiment [1], the Potency was 15 µM (active). Further, the Potency result in experiment [2], in experiment [5], in experiment [6] and in experiment [8] was “inactive” in each case. Also, the call in experiment [7] was inactive.
For `CN1CCCN=C1COC(=O)C(O)(c1ccccc1)C1CCCCC1` (centres undefined), the Potency result in experiment [10], in experiment [9], in experiment [2], in experiment [3], in [5] and in experiment [6] was “inactive” each time. Besides, the compound was classed as inactive in experiment [7].
In the case of `CCCCCC#CC(=O)OC`, the Potency result in experiment [1], in [2], in [5], in experiment [6] and in experiment [8] was “inactive” each time. The outcome in [7] was inactive.
On to `CC(=O)Nc1ccc(C)cc1C`, for which the Potency entry in experiment [1], in experiment [2] and in experiment [5] was “inactive” in each case. Moreover, the compound was classed as inactive in experiment [7].
For the compound `C/C=C/C=C/C=O`, the Potency entry in [10], in experiment [9], in experiment [2], in experiment [3], in [4] and in [5] was “inactive” throughout. The Potency result in [6] was “inactive”.
For `Brc1cc2ccccc2c2ccccc12`, the Potency result in [1], in [5] and in experiment [6] was “inactive” throughout. In addition, the Potency in experiment [3] was 30.9 µM (active).
`OCCN1CCN(CCCN2c3ccccc3Sc3ccc(Cl)cc32)CC1`: the Potency was 11.9 µM (active) in [1], 23.7 µM (active) in [3], 13.3 µM (active) in [5] and 29.8 µM (active) in [8]. Besides, in experiment [6], the Potency entry is “inactive”. Moreover, in experiment [7], the outcome was inactive.
As for `Nc1nc2ccc([N+](=O)[O-])cc2s1`, the Potency in experiment [1] is 48.6 µM (active). Moreover, the result in experiment [7] was inactive.
Turning to `CC/C=C1/OC(=O)c2ccccc21`, the Potency result in experiment [10], in experiment [9], in [2], in experiment [3], in experiment [4] and in experiment [5] was “inactive” throughout.
On to `O=C(OCC(O)CO)c1ccccc1Nc1ccnc2cc(Cl)ccc12` (centres undefined), for which, in [1], the Potency was 7.5 µM (active). For the same compound, the Potency entry in experiment [2], in experiment [4] and in experiment [6] was “inactive” each time.
